Consider six compounds from ChEMBL document CHEMBL1961873, “Compounds: GSK PKIS; Assays: Nanosyn kinase panel” (2012).

The target in assay [1] is Tyrosine-protein kinase Fer (Homo sapiens) (UniProt P16591). The settings on record: at 1 µM.
For assay [2], the target named is Tyrosine-protein kinase Fes/Fps (Homo sapiens) (UniProt P07332). The settings on record: at 0.1 µM.
Assay [3] has the same target. The settings on record: at 1 µM.
In assay [4] the target is Fibroblast growth factor receptor 1 (Homo sapiens) (UniProt P11362). Conditions: at 0.1 µM.
Assay [5] has the same target. The settings on record: at 1 µM.
Assay [6] deals with Fibroblast growth factor receptor 2 (Homo sapiens) (UniProt P21802). The settings on record: at 0.1 µM.
For assay [7] the target is unchanged. Conditions: at 1 µM.
For assay [8], the target named is Fibroblast growth factor receptor 3 (Homo sapiens) (UniProt P22607). Conditions: at 0.1 µM.
The target is the same in assay [9]. The settings on record: at 1 µM.
Assay [10] has as its target Fibroblast growth factor receptor 4 (Homo sapiens) (UniProt P22455). The settings on record: at 0.1 µM.
Assay [11] has the same target. Conditions: at 1 µM.
Assay [12] has as its target Tyrosine-protein kinase Fgr (Homo sapiens) (UniProt P09769). The settings on record: at 0.1 µM.
Assay [13] shares this target. Conditions: at 1 µM.
For assay [14], the target named is Vascular endothelial growth factor receptor 1 (Homo sapiens) (UniProt P17948). Conditions: at 0.1 µM.
Assay [15] shares this target. The settings on record: at 1 µM.
Assay [16] has as its target Receptor-type tyrosine-protein kinase FLT3 (Homo sapiens) (UniProt P36888). Conditions: at 0.1 µM.
Assay [17] has the same target. The settings on record: at 1 µM.
The subject of assay [18] is T1, Receptor-type tyrosine-protein kinase FLT3 (Homo sapiens), P36888 [D835Y].
T1 sequence (whole entry): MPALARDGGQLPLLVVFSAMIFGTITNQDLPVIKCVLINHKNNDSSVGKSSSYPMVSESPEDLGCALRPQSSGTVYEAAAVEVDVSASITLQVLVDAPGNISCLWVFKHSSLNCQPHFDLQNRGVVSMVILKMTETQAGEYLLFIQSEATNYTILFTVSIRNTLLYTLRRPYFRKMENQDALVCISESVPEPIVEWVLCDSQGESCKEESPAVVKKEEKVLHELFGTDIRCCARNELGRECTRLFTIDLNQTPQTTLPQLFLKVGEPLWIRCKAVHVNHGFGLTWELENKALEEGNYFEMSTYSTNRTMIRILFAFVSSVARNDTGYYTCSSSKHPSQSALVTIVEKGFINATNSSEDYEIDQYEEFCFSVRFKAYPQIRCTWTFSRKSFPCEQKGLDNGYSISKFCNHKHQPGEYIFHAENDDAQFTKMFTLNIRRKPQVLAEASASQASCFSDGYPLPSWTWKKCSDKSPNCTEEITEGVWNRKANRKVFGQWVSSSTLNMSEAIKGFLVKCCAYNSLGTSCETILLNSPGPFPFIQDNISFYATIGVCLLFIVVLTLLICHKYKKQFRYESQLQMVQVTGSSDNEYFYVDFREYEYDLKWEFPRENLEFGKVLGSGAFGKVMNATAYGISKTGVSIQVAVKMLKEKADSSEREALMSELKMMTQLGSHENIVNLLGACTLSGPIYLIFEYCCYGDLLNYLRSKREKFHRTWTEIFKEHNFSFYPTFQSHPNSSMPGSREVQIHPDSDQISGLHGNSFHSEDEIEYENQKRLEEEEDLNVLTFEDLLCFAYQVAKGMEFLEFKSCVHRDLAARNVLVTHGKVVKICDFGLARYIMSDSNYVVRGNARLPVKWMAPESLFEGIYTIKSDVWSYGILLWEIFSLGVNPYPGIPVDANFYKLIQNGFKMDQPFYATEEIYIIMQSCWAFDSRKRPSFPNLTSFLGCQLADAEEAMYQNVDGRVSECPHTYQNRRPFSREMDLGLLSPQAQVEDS
Conditions: at 0.1 µM.

Assay [19] addresses Non-receptor tyrosine-protein kinase TYK2 (Homo sapiens) (UniProt P29597). The settings on record: at 1 µM.
Assay [20] deals with T2, Tyrosine-protein kinase receptor TYRO3 (Homo sapiens) (UniProt Q06418).
T2 sequence (whole entry): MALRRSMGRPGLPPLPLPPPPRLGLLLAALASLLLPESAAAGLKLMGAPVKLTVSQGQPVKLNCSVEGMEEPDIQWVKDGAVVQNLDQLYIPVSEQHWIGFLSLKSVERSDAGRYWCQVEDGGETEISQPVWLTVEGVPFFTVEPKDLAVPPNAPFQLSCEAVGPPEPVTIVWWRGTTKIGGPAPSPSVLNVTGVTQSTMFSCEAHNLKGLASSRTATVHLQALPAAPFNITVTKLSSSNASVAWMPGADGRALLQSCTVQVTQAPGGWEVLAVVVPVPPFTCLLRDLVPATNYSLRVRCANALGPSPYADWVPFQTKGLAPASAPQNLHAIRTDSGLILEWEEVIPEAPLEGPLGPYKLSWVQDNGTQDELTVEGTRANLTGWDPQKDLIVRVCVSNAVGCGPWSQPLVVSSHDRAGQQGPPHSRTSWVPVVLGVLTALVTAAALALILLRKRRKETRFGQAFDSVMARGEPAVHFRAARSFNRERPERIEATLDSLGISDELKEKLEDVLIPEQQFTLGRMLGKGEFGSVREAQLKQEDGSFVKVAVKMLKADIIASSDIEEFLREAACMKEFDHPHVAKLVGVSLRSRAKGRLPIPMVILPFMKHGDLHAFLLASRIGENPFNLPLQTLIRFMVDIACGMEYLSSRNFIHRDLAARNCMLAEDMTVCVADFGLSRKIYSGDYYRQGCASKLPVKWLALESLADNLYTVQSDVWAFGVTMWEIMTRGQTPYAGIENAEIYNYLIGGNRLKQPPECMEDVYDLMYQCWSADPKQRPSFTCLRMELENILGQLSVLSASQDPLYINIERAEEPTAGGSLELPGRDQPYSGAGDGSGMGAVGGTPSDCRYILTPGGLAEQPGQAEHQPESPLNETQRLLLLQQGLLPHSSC
Conditions: at 0.1 µM.

Chain of Tyrosine-protein kinase Fer (Homo sapiens) (P16591 whole entry, looked up): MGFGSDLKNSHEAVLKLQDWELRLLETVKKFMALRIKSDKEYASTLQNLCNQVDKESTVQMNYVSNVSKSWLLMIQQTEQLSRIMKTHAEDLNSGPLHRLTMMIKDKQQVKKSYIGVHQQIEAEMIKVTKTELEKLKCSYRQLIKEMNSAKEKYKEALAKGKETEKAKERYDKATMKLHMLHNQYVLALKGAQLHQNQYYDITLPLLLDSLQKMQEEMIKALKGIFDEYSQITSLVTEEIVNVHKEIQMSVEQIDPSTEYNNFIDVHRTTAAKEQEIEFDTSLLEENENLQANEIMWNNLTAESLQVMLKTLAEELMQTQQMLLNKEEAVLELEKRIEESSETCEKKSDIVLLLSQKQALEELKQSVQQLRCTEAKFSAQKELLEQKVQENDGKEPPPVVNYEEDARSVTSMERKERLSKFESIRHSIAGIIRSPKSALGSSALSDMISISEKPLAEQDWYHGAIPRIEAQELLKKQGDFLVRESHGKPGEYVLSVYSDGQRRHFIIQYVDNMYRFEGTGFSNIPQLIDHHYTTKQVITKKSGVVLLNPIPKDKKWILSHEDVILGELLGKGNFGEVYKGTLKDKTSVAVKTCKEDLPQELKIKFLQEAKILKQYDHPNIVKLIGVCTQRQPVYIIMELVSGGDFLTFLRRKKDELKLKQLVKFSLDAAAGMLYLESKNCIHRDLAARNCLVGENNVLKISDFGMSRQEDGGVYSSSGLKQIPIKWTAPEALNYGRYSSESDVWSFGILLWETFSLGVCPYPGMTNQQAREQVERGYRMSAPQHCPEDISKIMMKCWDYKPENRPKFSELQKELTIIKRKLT
Chain of Tyrosine-protein kinase Fes/Fps (Homo sapiens) (P07332 whole entry): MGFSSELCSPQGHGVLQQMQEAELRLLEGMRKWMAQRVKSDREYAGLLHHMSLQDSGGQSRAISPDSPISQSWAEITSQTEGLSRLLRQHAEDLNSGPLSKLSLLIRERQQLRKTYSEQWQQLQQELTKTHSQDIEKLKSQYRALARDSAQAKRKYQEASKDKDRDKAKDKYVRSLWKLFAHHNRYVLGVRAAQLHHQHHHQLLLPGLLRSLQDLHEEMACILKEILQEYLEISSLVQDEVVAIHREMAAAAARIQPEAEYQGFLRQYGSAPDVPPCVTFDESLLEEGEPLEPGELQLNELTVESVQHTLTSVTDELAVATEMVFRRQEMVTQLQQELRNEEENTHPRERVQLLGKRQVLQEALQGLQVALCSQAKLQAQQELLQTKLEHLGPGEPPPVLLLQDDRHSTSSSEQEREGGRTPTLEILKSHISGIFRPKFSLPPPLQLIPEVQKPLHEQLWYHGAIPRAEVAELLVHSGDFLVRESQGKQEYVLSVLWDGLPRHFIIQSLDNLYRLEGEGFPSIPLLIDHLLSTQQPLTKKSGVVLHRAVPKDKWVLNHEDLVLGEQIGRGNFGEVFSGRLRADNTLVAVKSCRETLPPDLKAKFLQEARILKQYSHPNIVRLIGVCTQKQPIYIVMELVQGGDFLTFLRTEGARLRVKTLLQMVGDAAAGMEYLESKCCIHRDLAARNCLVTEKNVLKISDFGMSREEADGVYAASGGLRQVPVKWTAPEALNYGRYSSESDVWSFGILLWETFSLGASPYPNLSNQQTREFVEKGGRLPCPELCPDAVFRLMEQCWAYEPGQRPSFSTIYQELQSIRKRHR
Chain of Vascular endothelial growth factor receptor 1 (Homo sapiens) (P17948 whole entry): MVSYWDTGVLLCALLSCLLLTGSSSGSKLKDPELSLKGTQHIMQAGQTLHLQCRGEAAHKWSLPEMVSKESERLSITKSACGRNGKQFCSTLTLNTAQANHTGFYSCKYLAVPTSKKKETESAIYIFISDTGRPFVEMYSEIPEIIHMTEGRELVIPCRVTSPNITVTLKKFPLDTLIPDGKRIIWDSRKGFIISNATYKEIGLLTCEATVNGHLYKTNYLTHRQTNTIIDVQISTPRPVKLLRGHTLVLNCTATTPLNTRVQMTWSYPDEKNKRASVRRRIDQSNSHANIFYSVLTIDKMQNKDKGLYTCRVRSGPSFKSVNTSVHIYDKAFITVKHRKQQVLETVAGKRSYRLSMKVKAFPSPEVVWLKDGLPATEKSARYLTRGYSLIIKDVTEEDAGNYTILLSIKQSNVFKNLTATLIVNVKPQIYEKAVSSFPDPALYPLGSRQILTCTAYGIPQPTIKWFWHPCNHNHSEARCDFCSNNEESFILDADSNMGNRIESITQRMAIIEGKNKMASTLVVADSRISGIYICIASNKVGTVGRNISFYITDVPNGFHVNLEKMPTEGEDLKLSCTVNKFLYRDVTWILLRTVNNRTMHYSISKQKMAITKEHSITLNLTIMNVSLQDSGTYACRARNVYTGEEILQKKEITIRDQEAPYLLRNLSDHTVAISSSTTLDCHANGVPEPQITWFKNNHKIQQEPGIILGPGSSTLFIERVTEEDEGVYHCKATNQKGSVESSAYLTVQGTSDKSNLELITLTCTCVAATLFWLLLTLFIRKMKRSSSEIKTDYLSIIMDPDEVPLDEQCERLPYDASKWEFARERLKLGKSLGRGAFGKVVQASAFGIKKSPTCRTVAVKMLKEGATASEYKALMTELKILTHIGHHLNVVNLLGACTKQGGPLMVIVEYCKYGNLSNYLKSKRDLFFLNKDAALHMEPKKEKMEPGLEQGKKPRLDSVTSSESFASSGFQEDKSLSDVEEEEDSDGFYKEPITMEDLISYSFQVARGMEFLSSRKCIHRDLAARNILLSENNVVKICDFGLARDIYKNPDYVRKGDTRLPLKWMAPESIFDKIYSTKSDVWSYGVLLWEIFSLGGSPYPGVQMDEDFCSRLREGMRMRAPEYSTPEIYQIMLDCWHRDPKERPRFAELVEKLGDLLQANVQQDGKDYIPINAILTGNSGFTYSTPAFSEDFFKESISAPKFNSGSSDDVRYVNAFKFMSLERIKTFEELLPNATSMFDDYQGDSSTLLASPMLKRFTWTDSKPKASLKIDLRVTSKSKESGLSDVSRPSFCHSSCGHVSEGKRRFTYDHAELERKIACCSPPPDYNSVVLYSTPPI
Chain of Fibroblast growth factor receptor 1 (Homo sapiens) (P11362 22-822 limits assumed): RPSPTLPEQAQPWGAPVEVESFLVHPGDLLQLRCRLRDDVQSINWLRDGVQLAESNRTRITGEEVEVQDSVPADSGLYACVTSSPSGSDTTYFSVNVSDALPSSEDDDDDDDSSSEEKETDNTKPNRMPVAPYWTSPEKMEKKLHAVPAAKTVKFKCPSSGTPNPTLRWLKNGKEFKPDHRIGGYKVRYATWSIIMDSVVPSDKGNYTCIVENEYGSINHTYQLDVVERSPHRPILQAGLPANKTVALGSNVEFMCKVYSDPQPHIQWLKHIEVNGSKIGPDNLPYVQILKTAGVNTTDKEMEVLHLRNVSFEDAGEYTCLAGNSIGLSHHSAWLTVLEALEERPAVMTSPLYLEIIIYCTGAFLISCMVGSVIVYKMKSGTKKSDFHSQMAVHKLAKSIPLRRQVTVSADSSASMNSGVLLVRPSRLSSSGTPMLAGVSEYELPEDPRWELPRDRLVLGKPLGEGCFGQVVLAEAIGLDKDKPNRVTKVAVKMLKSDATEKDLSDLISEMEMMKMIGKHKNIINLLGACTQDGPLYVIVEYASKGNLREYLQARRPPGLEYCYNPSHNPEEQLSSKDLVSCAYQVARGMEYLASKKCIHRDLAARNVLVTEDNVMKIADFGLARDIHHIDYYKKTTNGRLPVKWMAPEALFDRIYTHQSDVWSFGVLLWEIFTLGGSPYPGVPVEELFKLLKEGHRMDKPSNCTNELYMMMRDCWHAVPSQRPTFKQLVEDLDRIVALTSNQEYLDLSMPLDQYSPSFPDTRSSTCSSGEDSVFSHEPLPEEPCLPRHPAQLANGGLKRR
Chain of Tyrosine-protein kinase Fgr (Homo sapiens) (P09769 2-529 limits assumed): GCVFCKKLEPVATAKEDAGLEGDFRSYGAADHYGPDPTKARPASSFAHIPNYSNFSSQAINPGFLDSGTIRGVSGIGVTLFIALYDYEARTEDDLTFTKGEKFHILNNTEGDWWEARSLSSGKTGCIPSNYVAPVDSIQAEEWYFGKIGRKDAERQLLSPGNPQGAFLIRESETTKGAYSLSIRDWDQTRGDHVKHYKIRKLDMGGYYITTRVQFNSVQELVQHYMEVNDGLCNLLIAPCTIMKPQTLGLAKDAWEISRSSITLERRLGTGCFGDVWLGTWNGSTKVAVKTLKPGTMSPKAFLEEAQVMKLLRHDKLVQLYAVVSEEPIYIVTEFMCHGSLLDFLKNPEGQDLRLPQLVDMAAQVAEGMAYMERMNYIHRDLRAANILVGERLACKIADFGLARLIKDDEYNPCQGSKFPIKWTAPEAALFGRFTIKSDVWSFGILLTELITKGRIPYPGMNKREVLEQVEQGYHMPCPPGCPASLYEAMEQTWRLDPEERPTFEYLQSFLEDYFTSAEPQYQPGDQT
Chain of Fibroblast growth factor receptor 4 (Homo sapiens) (P22455 22-802 limits assumed): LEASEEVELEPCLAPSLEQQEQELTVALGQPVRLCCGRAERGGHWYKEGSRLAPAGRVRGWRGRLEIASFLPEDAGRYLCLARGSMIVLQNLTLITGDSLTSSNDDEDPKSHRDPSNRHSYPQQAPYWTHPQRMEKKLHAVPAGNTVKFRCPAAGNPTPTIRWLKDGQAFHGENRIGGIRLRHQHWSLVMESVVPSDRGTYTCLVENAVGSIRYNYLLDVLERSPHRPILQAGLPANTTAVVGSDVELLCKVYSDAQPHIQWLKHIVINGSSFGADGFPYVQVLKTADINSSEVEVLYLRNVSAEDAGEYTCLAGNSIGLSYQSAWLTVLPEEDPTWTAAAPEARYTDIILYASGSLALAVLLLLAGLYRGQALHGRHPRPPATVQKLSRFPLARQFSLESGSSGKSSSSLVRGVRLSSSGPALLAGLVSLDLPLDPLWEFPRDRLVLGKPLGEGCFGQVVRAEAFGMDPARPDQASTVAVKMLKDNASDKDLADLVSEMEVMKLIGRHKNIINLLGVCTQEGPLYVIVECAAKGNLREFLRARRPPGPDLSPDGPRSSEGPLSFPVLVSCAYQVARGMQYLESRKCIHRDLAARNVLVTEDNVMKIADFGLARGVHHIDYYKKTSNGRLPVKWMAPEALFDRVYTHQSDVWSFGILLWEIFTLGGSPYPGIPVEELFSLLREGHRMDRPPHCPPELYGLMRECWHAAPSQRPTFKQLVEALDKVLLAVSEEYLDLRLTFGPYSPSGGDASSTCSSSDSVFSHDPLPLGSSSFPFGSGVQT

As for `CCn1c(-c2nonc2N)nc2cncc(C(=O)N3CCNCC3)c21`, the inhibition was 0.82% in assay [1]; 5.22% in assay [2]; 4.85% in [3]; 7.76% in [4]; 5.74% in assay [5]; 11.8% in [6]. Besides, the inhibition in [7] stood at 7.87%; in [8], 12.3%; in assay [9], 7.38%; in assay [10], 4.67%; in [11], 2.67%; in assay [12] it was 1.29%. Further, the inhibition in assay [13] was 2.57%; in assay [14] it was 0.7%; in assay [15], 2.54%; in assay [16], 5.99%; in assay [17], 4.6%; in [18], -1.23%. Further, the inhibition in assay [19] was -2.3%; in [20] it was 1.84%.

Consider `COc1ccc(-c2nn3ncccc3c2-c2ccnc(Nc3ccc(Cl)c(C(F)(F)F)c3)n2)cc1`, for which the inhibition in assay [1] was 3.06%; in assay [2], 0.66%; in assay [3], 1.82%; in assay [4] it was 1.96%; in assay [5], -2.37%; in assay [6], 1.72%. Further, the inhibition in assay [7] was 2.97%; in [8], 2.57%; in [9], 4.12%; in assay [10], 0.28%; in assay [11], 0.98%; in [12], 5.75%. The inhibition in assay [13] is 16.9%; in [14] it was -1.35%; in assay [15], 1.63%; in [16], -0.69%; in assay [17], 1.14%; in assay [18], -1.91%. Besides, the inhibition in [19] is 1.02%; in assay [20] it was 0.79%.

`c1cnn2ncc(-c3ccnc(Nc4ccc5c(c4)OCCO5)n3)c2c1`: the inhibition in assay [1] is 43.7%; in assay [2], 10.5%; in [3], 48%; in assay [4] it was 5.77%; in assay [5], 5.22%; in assay [6] it was 6.35%. Moreover, the inhibition was 15.9% in assay [7]; 6.39% in assay [8]; 15.7% in assay [9]; -0.77% in assay [10]; 4.77% in assay [11]; 4.29% in assay [12]. Further, the inhibition in assay [13] is 14.5%; in assay [14] it was 8.17%; in assay [15], 20.5%; in assay [16], 29.5%; in [17], 75.7%; in [18], 9.31%. The inhibition worked out at 12.8% in assay [19] and 5.88% in assay [20].

`COc1cc2ncn(-c3cc(OCc4ccccc4C(F)(F)F)c(C(N)=O)s3)c2cc1OC`: the inhibition in [1] was 10.5%; in assay [2], 2.56%; in assay [3], 1.4%; in [4], -0.93%; in assay [5], 13%; in [6], 2.62%. The inhibition is 20.9% in assay [7]; 6.21% in assay [8]; 18.2% in [9]; -3.31% in assay [10]; -1.16% in assay [11]; 4.79% in [12]. Further, the inhibition in assay [13] is 14.6%; in [14], 1.92%; in assay [15], 9.39%; in assay [16] it was 0.06%; in [17], 9.95%; in assay [18] it was 9.27%. Besides, the values for the inhibition in assay [19] and in assay [20] were -6.76% and 3.15%, respectively.

As to `CCCN1CCC(Oc2cc(Nc3nc(Nc4cccc(F)c4C(N)=O)c4cc[nH]c4n3)c(OC)cc2Cl)CC1`, the inhibition was 16% in assay [1]; 0.64% in assay [2]; 8.02% in assay [3]; 0.06% in assay [4]; 3.54% in [5]; -2.81% in assay [6]. In addition, the inhibition in assay [7] stood at 3.3%; in [8], 0.52%; in assay [9], 0.96%; in assay [10], 0.71%; in assay [11] it was 1.48%; in [12] it was 0.61%. The inhibition in assay [13] is 4.19%; in assay [14] it was -0.02%; in assay [15], 2.7%; in assay [16], 0.23%; in assay [17], 2.55%; in [18], -3.12%. For the same compound, the inhibition in [19] was 0.45%; in assay [20] it was -0.27%.

As to `CCCN1CCC=C(c2ccc(Nc3nc(Nc4ccccc4C(N)=O)c4cc[nH]c4n3)c(C)c2)C1`, the inhibition in assay [1] worked out at 68.7%; in assay [2] it was 16.5%; in assay [3], 57.3%; in [4], 1.72%; in assay [5], 7.09%; in assay [6], 6.37%. The inhibition in [7] was 7.35%; in assay [8], 6.92%; in assay [9] it was 6.81%; in [10], 3.01%; in assay [11], 1.82%; in [12], -0.56%. The inhibition was 4.71% in assay [13]; -0.55% in [14]; 5.76% in assay [15]; 6.74% in assay [16]; 9.96% in assay [17]; 3.17% in assay [18]. Also, the inhibition in assay [19] is -1.46%; in assay [20], 0.75%.

For orientation: inhibition means the drop in the measured response relative to a control, in per cent.
